{
  "source": "paper PMC11995724",
  "about": "“Antibiotic target discovery by integrated phenotypic and activity-based profiling of electrophilic fragments” (Cell chemical biology, 2025)",
  "note": "Screen size: about 3,200 compounds; about 110 (3.4%) showed an effect of 50% or more. Many of the other results were omitted from the sample, so strong results are more common in it than they were.",
  "data": [
    {"tested_on": "T1, V. cholerae SAD30", "T1 construct": "SAD30", "set-up": "species or system S. aureus MSSA476 (TSB) or V. cholerae SAD30 (LB); 384-well bacterial growth screen at 25 uM, OD600 relative to DMSO control", "conditions": "relative growth, OD600, LB; 25 µM; inhibitor", "units": {"% of control remaining": "%"}, "values": [
      {"smiles": "CC(Cl)C(=O)N1CCN(S(=O)(=O)c2ccccc2)CC1", "note": "(stereo not drawn) [6-B12, 1-[4-(benzenesulfonyl)piperazin-1-yl]-2-chloropropan-1-one]", "% of control remaining": 88.4254},
      {"smiles": "C=CC(=O)NC1(c2nc(C3CC3)cc(=O)[nH]2)CCCCC1", "note": "[3-H13, N-[1-(4-cyclopropyl-6-oxo-1,6-dihydropyrimidin-2-yl)cyclohexyl]prop-2-enamide]", "% of control remaining": 88.7374},
      {"smiles": "O=C(CCl)NC(c1ccccc1)C1CCCCC1", "note": "(stereo not drawn) [6-E12, 2-chloro-N-[cyclohexyl(phenyl)methyl]acetamide]", "% of control remaining": 79.0217},
      {"smiles": "CCCc1ccc(C(=O)CCl)cc1", "note": "[10-C04, 2-chloro-1-(4-propylphenyl)ethan-1-one]", "% of control remaining": 109.254},
      {"smiles": "C=CC(=O)N1CCC(C(=O)NC2CCCc3cc(F)ccc32)CC1", "note": "(stereo not drawn) [2-K18, N-(6-fluoro-1,2,3,4-tetrahydronaphthalen-1-yl)-1-(prop-2-enoyl)piperidine-4-carboxamide]", "% of control remaining": 78.153},
      {"smiles": "Cc1cc(C(=O)CCl)c(C)n1-c1ccc(C(F)(F)F)cc1", "note": "[10-J14, 2-chloro-1-{2,5-dimethyl-1-[4-(trifluoromethyl)phenyl]-1H-pyrrol-3-yl}ethan-1-one]", "% of control remaining": 98.4999},
      {"smiles": "CCc1cccc(CC)c1NC(=O)CCl", "note": "[4-F10, 2-chloro-N-(2,6-diethylphenyl)acetamide]", "% of control remaining": 103.86},
      {"smiles": "CC(Cl)C(=O)N(C)C[C@@H]1C[C@H](F)CN1c1ccnc(N(C)C)n1", "note": "(stereo partly drawn) [7-K16, 2-chloro-N-{[(2S,4S)-1-[2-(dimethylamino)pyrimidin-4-yl]-4-fluoropyrrolidin-2-yl]methyl}-N-methylpropanamide]", "% of control remaining": 71.1052},
      {"smiles": "CC(Cl)C(=O)Nc1ccc(SC(F)F)cc1", "note": "(stereo not drawn) [4-L09, 2-chloro-N-{4-[(difluoromethyl)sulfanyl]phenyl}propanamide]", "% of control remaining": 88.1604},
      {"smiles": "Cc1noc(C)c1COC1CCN(C(=O)C(C)Cl)C1", "note": "(stereo not drawn) [7-O14, 2-chloro-1-{3-[(3,5-dimethyl-1,2-oxazol-4-yl)methoxy]pyrrolidin-1-yl}propan-1-one]", "% of control remaining": 78.3744},
      {"smiles": "COc1cccc(NC(=O)C(C#N)=Cc2ccc(O)cc2)c1", "note": "[8-O17, 2-cyano-3-(4-hydroxyphenyl)-N-(3-methoxyphenyl)prop-2-enamide]", "% of control remaining": 71.584},
      {"smiles": "COCc1ncc2c(n1)CC1CCC2N1C(=O)C(C)Cl", "note": "(stereo not drawn) [7-M20, 2-chloro-1-[5-(methoxymethyl)-4,6,12-triazatricyclo[7.2.1.0,2,7]dodeca-2,4,6-trien-12-yl]propan-1-one]", "% of control remaining": 81.4142},
      {"smiles": "COc1ccc(C2=NN(C(=O)CCl)C(c3ccc(F)cc3)C2)cc1", "note": "(stereo not drawn) [4-M20, 2-chloro-1-[5-(4-fluorophenyl)-3-(4-methoxyphenyl)-4,5-dihydro-1H-pyrazol-1-yl]ethan-1-one]", "% of control remaining": 100.927},
      {"smiles": "COC(=O)c1cc(C(=O)CCl)c(C)o1", "note": "[10-G13, methyl 4-(2-chloroacetyl)-5-methylfuran-2-carboxylate]", "% of control remaining": 43.6392},
      {"smiles": "O=C1C=CC(=O)N1c1ccccc1F", "note": "[10-D17, 1-(2-fluorophenyl)-2,5-dihydro-1H-pyrrole-2,5-dione]", "% of control remaining": 26.1835},
      {"smiles": "COCCNC(=O)C(C#N)=Cc1sccc1C", "note": "[9-M17, 2-cyano-N-(2-methoxyethyl)-3-(3-methylthiophen-2-yl)prop-2-enamide]", "% of control remaining": 85.9959},
      {"smiles": "O=C(CCl)Nc1ccc(Cl)c(S(=O)(=O)N2CCCCC2)c1", "note": "[4-P14, 2-chloro-N-[4-chloro-3-(piperidine-1-sulfonyl)phenyl]acetamide]", "% of control remaining": 110.589},
      {"smiles": "O=C(CCl)COc1ccc(Cl)cc1", "note": "[10-M17, 1-chloro-3-(4-chlorophenoxy)propan-2-one]", "% of control remaining": 11.6891},
      {"smiles": "C=CC(=O)Nc1ccc(S(=O)(=O)N(C)C)c(C)c1", "note": "[2-E06, N-[4-(dimethylsulfamoyl)-3-methylphenyl]prop-2-enamide]", "% of control remaining": 93.4382},
      {"smiles": "CC(C)c1ccc(CC(=O)CCl)cc1", "note": "[10-I17, 1-chloro-3-[4-(propan-2-yl)phenyl]propan-2-one]", "% of control remaining": 115.644},
      {"smiles": "C=CC(=O)N(CC)Cc1nc2ccsc2c(=O)[nH]1", "note": "[3-P16, N-ethyl-N-({4-oxo-3H,4H-thieno[3,2-d]pyrimidin-2-yl}methyl)prop-2-enamide]", "% of control remaining": 108.146},
      {"smiles": "CC(=O)Nc1cccc(N2C(=O)C=CC2=O)c1", "note": "[10-D09, N-[3-(2,5-dioxo-2,5-dihydro-1H-pyrrol-1-yl)phenyl]acetamide]", "% of control remaining": 85.564},
      {"smiles": "COc1ccc(OC)c(N2C(=O)C=CC2=O)c1", "note": "[10-N15, 1-(2,5-dimethoxyphenyl)-2,5-dihydro-1H-pyrrole-2,5-dione]", "% of control remaining": 24.7808},
      {"smiles": "COc1ccc(OC)c(NC(=O)CCl)c1", "note": "[6-O04, 2-chloro-N-(2,5-dimethoxyphenyl)acetamide]", "% of control remaining": 96.0091},
      {"smiles": "COc1cc(OC)c(C(=O)CCl)c(OC)c1", "note": "[10-L04, 2-chloro-1-(2,4,6-trimethoxyphenyl)ethan-1-one]", "% of control remaining": 98.344},
      {"smiles": "Cc1cc(C(=O)CCl)c(C)[nH]1", "note": "[10-J08, 2-chloro-1-(2,5-dimethyl-1H-pyrrol-3-yl)ethan-1-one]", "% of control remaining": 99.1233},
      {"smiles": "N#Cc1ccc(N2C(=O)C=CC2=O)cc1", "note": "[10-B09, 4-(2,5-dioxo-2,5-dihydro-1H-pyrrol-1-yl)benzonitrile]", "% of control remaining": 24.9367},
      {"smiles": "O=C1C=CC(=O)N1c1cc(C(F)(F)F)ccc1Cl", "note": "[10-G09, 1-[2-chloro-5-(trifluoromethyl)phenyl]-2,5-dihydro-1H-pyrrole-2,5-dione]", "% of control remaining": 26.3394},
      {"smiles": "Cc1cccc2nc(C3CCN(C(=O)C(C)Cl)CC3)oc12", "note": "(stereo not shown) [7-M12, 2-chloro-1-[4-(7-methyl-1,3-benzoxazol-2-yl)piperidin-1-yl]propan-1-one]", "% of control remaining": 63.8361},
      {"smiles": "O=C(CCl)N(Cc1nc(C2CCCCCC2)no1)C1CC1", "note": "[7-B16, 2-chloro-N-[(3-cycloheptyl-1,2,4-oxadiazol-5-yl)methyl]-N-cyclopropylacetamide]", "% of control remaining": 80.2247},
      {"smiles": "Cc1ccc(-n2c(C)cc(C(=O)CCl)c2C)cc1F", "note": "[10-C06, 2-chloro-1-[1-(3-fluoro-4-methylphenyl)-2,5-dimethyl-1H-pyrrol-3-yl]ethan-1-one]", "% of control remaining": 94.9153}
    ]}
  ]
}
